Shown are actives, neighbours in structure and some others; about 1.7% of the full set was active somewhere.
Vc quorum ag: induces V. cholerae light production without autoinducers | V. cholerae BH1578 lux reporter, luminescence, 6 h | activation, % at 18.7 µM | hit rate 0.16% among 350,000 | AID 588436; in the data active = activation mostly above about 9.7%, no sharp cut-off; inconclusive = no clear call, values can overlap the other calls; inactive = mostly below about 3.7%
PfHsp40 rescue: restores yeast growth despite PfHsp40 toxicity; S. cerevisiae expressing PfHsp40, growth rescue, ATP luminescence; growth rescue, % at 12.5 µM; hit rate 0.68% among 340,000; in the data active = growth rescue above about 28%, passing the limit was not always enough; inconclusive = no clear call, values can overlap the other calls;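 also: yeast W303a lacking pdr1 and pdr3 grown in galactose medium; growth measured after three days at 30 °C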
MazEF act: MazEF (E. coli) toxin RNase activation | P0AE70 | FAM/BHQ RNA-DNA oligo cleavage fluorescence, 5 h | activation, % at 20 µM | hit rate 0.32% among 350,000; in the data active = activation above about 50%
Target sequence (P0AE70 whole entry, looked up): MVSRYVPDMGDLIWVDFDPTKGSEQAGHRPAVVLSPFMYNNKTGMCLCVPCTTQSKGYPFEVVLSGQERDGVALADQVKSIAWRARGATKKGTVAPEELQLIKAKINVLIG
VHR inh abs: blocks human VHR1 dual specificity phosphatase. P51452. recombinant VHR phosphatase, pNPP absorbance. inhibition, % at 13.3 µM. hit rate 0.52% among 290,000. AID 1654; in the data active = inhibition above about 50%
Target sequence (P51452 whole entry, looked up): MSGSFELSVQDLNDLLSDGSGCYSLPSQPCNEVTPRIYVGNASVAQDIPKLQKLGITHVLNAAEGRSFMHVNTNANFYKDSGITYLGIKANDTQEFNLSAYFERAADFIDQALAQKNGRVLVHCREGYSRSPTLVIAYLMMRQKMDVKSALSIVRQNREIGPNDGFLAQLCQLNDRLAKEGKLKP
BJeLR lethal: BJeLR cell viability loss | BJeLR (HRASV12) viability, CellTiter-Glo ATP luminescence, 48 h | inhibition, % (concentration not given with the values) | hit rate 0.17% among 300,000; in the data active = inhibition above about 50%; inconclusive = no clear call, values can overlap the other calls
3CLpro inhibitor: SARS-CoV 3CLpro protease inhibition | recombinant SARS-CoV 3CLpro, quenched FRET peptide cleavage | P0C6X7 | inhibition, % at 6 µM | hit rate 0.14% among 290,000; in the data active = inhibition above about 12%
Each line names hits and unclear results; the compound was inactive in the other large screens.

COc1ccc(/C=C2/N=C(SCC(=O)Nc3cc(C)on3)N(c3ccccc3)C2=O)cc1	MazEF act 70 (no result: BJeLR lethal)
O=S(=O)(c1ccccc1Cl)N1CCC(O)(c2cccnc2)CC1	none
COc1ccccc1/C=C1\SC(=S)N(CCC(=O)NCCCn2ccnc2)C1=O	BJeLR lethal 77.7
Cc1cc(C)c2c(C)[nH]nc2n1	none (no result: PfHsp40 rescue)
OC(c1cccc(CN2CCCCC2)c1)c1ncc(-c2cccc(C(F)(F)F)c2)[nH]1 (configuration not stated)	none (no result: PfHsp40 rescue, MazEF act, VHR inh abs, BJeLR lethal, 3CLpro inhibitor)
CC1CCCCN1CCCNC(=O)CN1C(=O)CSc2ccc(S(=O)(=O)N3CCOCC3)cc21 (configuration not stated)	VHR inh abs 50
Nc1nonc1C(=O)NCCNCc1c(OCc2ccccc2F)ccc2ccccc12	MazEF act 59
COc1ccc(NC(=O)CN2C(=O)S/C(=C/c3cccn3-c3ccc(C(=O)O)cc3)C2=O)cc1	VHR inh abs 57 (no result: MazEF act, BJeLR lethal)
Cc1ccc(C2CC(=O)NC(SCC(=O)Nc3nccs3)=C2C#N)cc1 (configuration not stated)	Vc quorum ag 25
CCCS(=O)(=O)NC(=O)C1(C)CCN(C(=O)c2ccc(C(F)(F)F)cc2)C1 (configuration not stated)	none (no result: PfHsp40 rescue, MazEF act, VHR inh abs, BJeLR lethal, 3CLpro inhibitor)
O=[N+]([O-])c1ccc(O)c2ncccc12	PfHsp40 rescue inconclusive
CC1CCN(S(=O)(=O)c2ccc3c(c2)N(CC(=O)NCCCN2CC(C)CC(C)C2)C(=O)CS3)CC1 (configuration not stated)	VHR inh abs 56
Cc1ccc(NC(=O)/C=C/c2ccc([N+](=O)[O-])s2)c(C)c1	none
C[C@@H]1CN([C@H](C)CO)C(=O)CCCn2nncc2CO[C@@H]1CN(C)S(C)(=O)=O	none (no result: PfHsp40 rescue, VHR inh abs, BJeLR lethal, 3CLpro inhibitor)
COC(=O)N/N=C\c1ccc(-c2cc(Cl)c(Cl)cc2Cl)o1	MazEF act 55
CC(C)NC(=O)COc1coc(CN2CCN(Cc3ccccc3)CC2)cc1=O	VHR inh abs 53
CCCc1nc(SCC(=O)N2CCOCC2)c2c(C)c(C)sc2n1	none
N#Cc1ccccc1NC(=O)COC(=O)c1c[nH]c2ccccc12	none (no result: VHR inh abs, BJeLR lethal, 3CLpro inhibitor)
Cc1cccc(S(=O)(=O)c2c(C)cc(C)nc2Cl)c1	none
C/C(=N\OCC(=O)N/N=C/c1ccccc1)c1cccs1	none
COc1cc2[nH]c3c(=O)n(CCN4CCCCC4)cnc3c2cc1OC	VHR inh abs 53
COC(=O)c1[nH]c2c(c1C)C(=O)CC(c1cc(OC)ccc1OC)C2 (configuration not stated)	none
CC(=O)n1nc2nc(C)cc(C)c2c1N	none
COc1cnc(-c2ccccn2)nc1Sc1ccc(F)cc1	PfHsp40 rescue 37
O=[N+]([O-])c1ccc(Sc2cccc[n+]2[O-])c2nonc12	PfHsp40 rescue 683, MazEF act 104
O=C(NCCCn1ccnc1)c1cccc(Br)c1	VHR inh abs 53
COc1ccc(C2=NN(c3nc(-c4ccc(CNC(C)=O)cc4)cs3)C(c3ccco3)C2)cc1 (configuration not stated)	none
OC(Cn1c2ccccc2c2ccccc21)C[n+]1cccc2ccccc21 (configuration not stated)	MazEF act 51, VHR inh abs 57
O=C(C1CC1)N1CCN(c2ccc(O)cc2)CC1	VHR inh abs 56
COC1CC(OC2CCC3(C)C(CCC4C3CCC3(C)C(C5=CC(=O)OC5)C(OC(C)=O)CC43O)C2)OC(C)C1OC1OC(COC2OC(CO)C(O)C(O)C2O)C(O)C(O)C1O (configuration not stated)	BJeLR lethal 50.9 (no result: Vc quorum ag, PfHsp40 rescue, MazEF act, 3CLpro inhibitor)
COc1cccc(COC(=O)C2CCN(S(=O)(=O)c3ccc(C)cc3C)CC2)c1OC	none (no result: VHR inh abs, 3CLpro inhibitor)
O=C(Nc1ccc2c(c1)OCO2)C1Cc2c(-c3ccc(Cl)cc3)ccnc2O1 (configuration not stated)	none (no result: PfHsp40 rescue, MazEF act, VHR inh abs, BJeLR lethal, 3CLpro inhibitor)
C=CCN1C(=O)/C(=C2/Sc3ccc(OC)cc3N2CC)SC1=S	MazEF act 752.5
CCCn1c(N)c(N(CCOC)C(=O)c2cc(C)cc(C)c2)c(=O)[nH]c1=O	none
CCOc1ccc(/C=C/C(=O)Oc2ccccc2)cc1	VHR inh abs 52
CCOc1ccc2nc(NC(=S)N(C)C)sc2c1	PfHsp40 rescue 122.3
COc1ccc(CNC(=O)C2CCCN2C)cc1OC (configuration not stated)	none
Cc1csc(CN(C)C(=O)C2CCC(=O)N(CCN(C)C)C2)n1 (configuration not stated)	VHR inh abs 60
Cc1c(C(=O)N(C)C)sc2nc(-c3ccccn3)[nH]c(=O)c12	none

High-throughput results deposited in PubChem by several laboratories.
